# Measurements: the supplement of paper PMC8728848
# This excerpt belongs to a sample that is enriched for the strongest signals.
# B1: Siglec-H (Mus musculus), Q4QQK7 (protein)
# chain: MLLSRLLPLLWVLKWASGNCFILPREVIGTYPSLTLELQSVTVQEGLCVLVPCHLIEYPMNRWSDAAFGYWFHEGENTHPDSLVATNKPYQLVQKEMQSRFHFSGDCSLDIRDAQKGDNGSYFFRLEKGGKTWNFCEERISVHVTDLTHSPNISIPQTLELGRPTNVMCSVPWACERGTPPIFSWMSAALISLGPTTTLSSVLTLTPRLQDHGTNLTCQVTFPGAGVTVQKTIQLNVTYNSQNSTAHVSGRVGPGKPRPLADVVQVAMGEAAIKFLLLGICFFFLSKRSHTKRVERPATHMDQAHAVMD
# B2: Langerin CRD (Homo sapiens), Q9UJ71 (protein)
# chain: QVVSQGWKYFKGNFYYFSLIPKTWYSAEQFCVSRNSHLTSVTSESEQEFLYKTAGGLIYWIGLTKAGMEGDWSWVDDTPFNKVQSVRFWIPGEPNNAGNNEHCGNIKAPSLQAWNDAPCDKTFLFICKRPYVPSEPSAWSHPQFEK
# B3: NcCVNHO (Neurospora crassa), Q7S6U4 (protein)
# chain: MSFHVTAEDARIEVRDNRTILFARLRREDGEWNDASYELDQIIGNNDGHFQWGGQNFTETAEDIRFHPKEGAAEQPILRARLRDCNGEFHDRDVNLTEIVENVNGEFQAKF
# Columns and labels:
# Test in all cases: glycan array binding signal (z-score within array); higher = stronger binding
# Conditions in all cases: glycan notation: IUPAC condensed, linker removed
# Fuc(a1-2)Gal = target: Fuc(a1-2)Gal
# In short: (§1)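 Arrays were curated from the Consortium for Functional Glycomics database, 3228 in total, and kept only where the protein sequence was available. Binding is expressed as a within-array Z-score. This score was averaged across arrays of the same protein sequence at different concentrations or buffers and across linkers, and negative values can be read as non-binding.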
# [1] = target: Fuc(a1-2)Gal(b1-3)GalNAc(b1-3)Gal
# In short: as §1
# [2] = target: Fuc(a1-2)Gal(b1-3)GlcNAc(b1-3)Gal(b1-4)Glc
# In short: as §1
# [3] = target: Fuc(a1-2)[GalNAc(a1-3)]Gal(b1-3)GlcNAc
# In short: as §1
# [4] = target: Fuc(a1-3)[Gal(b1-4)]GlcNAc(b1-4)Gal(b1-4)[Fuc(a1-3)]GlcNAc(b1-4)Gal(b1-4)[Fuc(a1-3)]GlcNAc
# In short: as §1
# Fuc(a1-4)GlcNAc = target: Fuc(a1-4)GlcNAc
# In short: as §1
# [5] = target: Gal(b1-3)GalNAc(b1-3)Gal(a1-4)Gal(b1-4)Glc
# In short: as §1
# [6] = target: Gal(b1-4)GlcNAc(b1-3)Gal(b1-4)GlcNAc
# In short: as §1
# [7] = target: Gal(b1-4)GlcNAc(b1-3)[Gal(b1-4)GlcNAc(b1-6)]GalNAc
# In short: as §1
# Gal3S(b1-4)GlcNAc6S = target: Gal3S(b1-4)GlcNAc6S
# In short: as §1
# [8] = target: Neu5Ac(a2-3)Gal(b1-3)[Neu5Ac(a2-6)]GalNAc
# In short: as §1
# [9] = target: Neu5Ac(a2-6)Gal(b1-4)GlcNAc(b1-3)Gal(b1-4)GlcNAc
# In short: as §1
# Neu5Ac(b1-6)GalNAc = target: Neu5Ac(b1-6)GalNAc
# In short: as §1
# [10] = target: Neu5Gc(a2-3)Gal(b1-4)[Fuc(a1-3)]GlcNAc
# In short: as §1
# Fuc(a1-2)Gal(b1-3)GlcNAc = target: Fuc(a1-2)Gal(b1-3)GlcNAc
# In short: as §1
# Fuc(a1-2)[Gal(a1-3)]Gal = target: Fuc(a1-2)[Gal(a1-3)]Gal
# In short: as §1
# Gal(a1-3)Gal(b1-3)GlcNAc = target: Gal(a1-3)Gal(b1-3)GlcNAc
# In short: as §1
# Gal(a1-3)Gal(b1-4)Glc = target: Gal(a1-3)Gal(b1-4)Glc
# In short: as §1
# Gal(a1-6)Glc = target: Gal(a1-6)Glc
# In short: as §1
# Gal(b1-3)Gal(b1-4)GlcNAc = target: Gal(b1-3)Gal(b1-4)GlcNAc
# In short: as §1
# [11] = target: Gal(b1-3)GlcNAc(b1-3)Gal(b1-4)Glc
# In short: as §1
# [12] = target: Gal(b1-3)[Fuc(a1-4)]GlcNAc
# In short: as §1
# [13] = target: Gal(b1-4)GlcNAc(b1-3)[GlcNAc(b1-6)]Gal(b1-4)GlcNAc
# In short: as §1
# [14] = target: Gal(b1-4)GlcNAc(b1-6)[Gal(b1-3)]GalNAc
# In short: as §1
# Gal3S(b1-4)Glc = target: Gal3S(b1-4)Glc
# In short: as §1
# Gal6S(b1-4)Glc6S = target: Gal6S(b1-4)Glc6S
# In short: as §1
# Gal6S(b1-4)GlcNAc6S = target: Gal6S(b1-4)GlcNAc6S
# In short: as §1
# [15] = target: GalNAc(b1-3)Gal(a1-4)Gal(b1-4)GlcNAc
# In short: as §1
# [16] = target: GlcNAc(b1-2)Gal(b1-3)GalNAc
# In short: as §1
# [17] = target: GlcNAc(b1-4)Gal(b1-4)GlcNAc
# In short: as §1
# [18] = target: Man(a1-2)Man(a1-2)Man(a1-3)Man
# In short: as §1
# [19] = target: Man(a1-2)Man(a1-3)[Man(a1-2)Man(a1-6)]Man(a1-6)[Man(a1-2)Man(a1-2)Man(a1-3)]Man(b1-4)GlcNAc(b1-4)GlcNAc
# In short: as §1
# [20] = target: Neu5Ac(a2-3)Gal(b1-3)GalNAc
# In short: as §1
# [21] = target: Neu5Ac(a2-3)Gal(b1-4)GlcNAc(b1-2)Man(a1-3)[Neu5Ac(a2-6)Gal(b1-4)GlcNAc(b1-2)Man(a1-6)]Man(b1-4)GlcNAc(b1-4)GlcNAc
# In short: as §1
# [22] = target: Neu5Ac(a2-3)Gal(b1-4)GlcNAc(b1-6)[Gal(b1-3)]GalNAc
# In short: as §1
# Neu5Ac(a2-8)Neu5Ac = target: Neu5Ac(a2-8)Neu5Ac
# In short: as §1
# [23] = target: Neu5Ac9Ac(a2-6)Gal(b1-4)GlcNAc
# In short: as §1
# [24] = target: Neu5Gc(b2-6)Gal(b1-4)GlcNAc
# In short: as §1
# [25] = target: Fuc(a1-2)Gal6S(b1-4)GlcNAc
# In short: as §1
# [26] = target: Fuc(a1-3)[Gal(b1-4)]GlcNAc(b1-2)Man(a1-3)[Fuc(a1-3)[Gal(b1-4)]GlcNAc(b1-2)Man(a1-6)]Man(b1-4)GlcNAc(b1-4)GlcNAc
# In short: as §1
# [27] = target: Fuc(a1-3)[Gal(b1-4)]GlcNAc(b1-2)Man(a1-6)[Gal(b1-4)GlcNAc(b1-2)Man(a1-3)]Man(b1-4)GlcNAc(b1-4)GlcNAc
# In short: as §1
# [28] = target: Fuc(a1-3)[GalNAc(b1-4)]GlcNAc
# In short: as §1
# Fuc(b1-3)GlcNAc = target: Fuc(b1-3)GlcNAc
# In short: as §1
# Gal(a1-3)GalNAc = target: Gal(a1-3)GalNAc
# In short: as §1
# [29] = target: Gal(b1-3)GlcNAc(b1-3)Gal(b1-4)GlcNAc
# In short: as §1
# [30] = target: Gal(b1-3)[Neu5Ac(a2-6)]GlcNAc(b1-6)Gal(b1-4)Glc
# In short: as §1
# [31] = target: Gal(b1-4)GlcNAc(b1-6)GalNAc
# In short: as §1
# [32] = target: GlcNAc(a1-6)Gal(b1-4)GlcNAc
# In short: as §1
# [33] = target: GlcNAc(b1-3)[GlcNAc(b1-6)]GlcNAc(b1-4)GlcNAc
# In short: as §1
# [34] = target: Man(a1-2)Man(a1-2)Man(a1-3)[Man(a1-2)Man(a1-3)[Man(a1-2)Man(a1-6)]Man(a1-6)]Man(b1-4)GlcNAc(b1-4)GlcNAc
# In short: as §1
# [35] = target: Man(a1-2)Man(a1-2)Man(a1-6)[Man(a1-3)]Man
# In short: as §1
# [36] = target: Man(a1-2)Man(a1-3)[Man(a1-2)Man(a1-6)]Man
# In short: as §1
# [37] = target: Man(a1-2)Man(a1-3)[Man(a1-3)[Man(a1-6)]Man(a1-6)]Man(b1-4)GlcNAc(b1-4)GlcNAc
# In short: as §1
# [38] = target: Neu5Ac(a2-3)Gal(b1-3)GalNAc(b1-4)[Neu5Ac(a2-3)]Gal(b1-4)Glc
# In short: as §1
# [39] = target: Neu5Ac(a2-3)Gal(b1-3)GlcNAc
# In short: as §1
# [40] = target: Neu5Ac(a2-3)Gal(b1-4)GlcNAc
# In short: as §1
# [41] = target: Neu5Ac(a2-8)Neu5Ac(a2-8)Neu5Ac(a2-3)[GalNAc(b1-4)]Gal(b1-4)Glc
# In short: as §1
binder,measurement,setting,value
B1,glycan array binding signal (z-score),Fuc(a1-2)Gal,-0.112
same,glycan array binding signal (z-score),[1],2.48
same,glycan array binding signal (z-score),[2],2.46
same,glycan array binding signal (z-score),[3],-0.271
same,glycan array binding signal (z-score),[4],-0.236
same,glycan array binding signal (z-score),Fuc(a1-4)GlcNAc,-0.188
same,glycan array binding signal (z-score),[5],-0.31
same,glycan array binding signal (z-score),[6],-0.348
same,glycan array binding signal (z-score),[7],6.24
same,glycan array binding signal (z-score),Gal3S(b1-4)GlcNAc6S,-0.224
same,glycan array binding signal (z-score),[8],2.4
same,glycan array binding signal (z-score),[9],1.02
same,glycan array binding signal (z-score),Neu5Ac(b1-6)GalNAc,0.697
same,glycan array binding signal (z-score),[10],-0.29
B2,glycan array binding signal (z-score),Fuc(a1-2)Gal,0.647
same,glycan array binding signal (z-score),Fuc(a1-2)Gal(b1-3)GlcNAc,0
same,glycan array binding signal (z-score),Fuc(a1-2)[Gal(a1-3)]Gal,4.04
same,glycan array binding signal (z-score),Gal(a1-3)Gal(b1-3)GlcNAc,-0.623
same,glycan array binding signal (z-score),Gal(a1-3)Gal(b1-4)Glc,-0.487
same,glycan array binding signal (z-score),Gal(a1-6)Glc,-0.427
same,glycan array binding signal (z-score),Gal(b1-3)Gal(b1-4)GlcNAc,-0.488
same,glycan array binding signal (z-score),[11],-0.48
same,glycan array binding signal (z-score),[12],-0.279
same,glycan array binding signal (z-score),[13],0.314
same,glycan array binding signal (z-score),[14],-0.489
same,glycan array binding signal (z-score),Gal3S(b1-4)Glc,-0.325
same,glycan array binding signal (z-score),Gal6S(b1-4)Glc6S,4.01
same,glycan array binding signal (z-score),Gal6S(b1-4)GlcNAc6S,6.72
same,glycan array binding signal (z-score),[15],-0.356
same,glycan array binding signal (z-score),[16],4.61
same,glycan array binding signal (z-score),[17],1.57
same,glycan array binding signal (z-score),[18],4.1
same,glycan array binding signal (z-score),[19],-0.352
same,glycan array binding signal (z-score),[20],-0.547
same,glycan array binding signal (z-score),[21],-0.647
same,glycan array binding signal (z-score),[22],-0.693
same,glycan array binding signal (z-score),Neu5Ac(a2-8)Neu5Ac,-0.544
same,glycan array binding signal (z-score),[23],-0.422
same,glycan array binding signal (z-score),[24],-0.263
B3,glycan array binding signal (z-score),Fuc(a1-2)Gal,-0.209
same,glycan array binding signal (z-score),[2],5.47
same,glycan array binding signal (z-score),[25],-0.185
same,glycan array binding signal (z-score),[26],-0.194
same,glycan array binding signal (z-score),[27],-0.185
same,glycan array binding signal (z-score),[28],-0.254
same,glycan array binding signal (z-score),Fuc(b1-3)GlcNAc,-0.209
same,glycan array binding signal (z-score),Gal(a1-3)GalNAc,-0.225
same,glycan array binding signal (z-score),[11],4.71
same,glycan array binding signal (z-score),[29],-0.264
same,glycan array binding signal (z-score),[30],4.11
same,glycan array binding signal (z-score),[7],-0.246
same,glycan array binding signal (z-score),[31],-0.228
same,glycan array binding signal (z-score),[14],-0.196
same,glycan array binding signal (z-score),Gal6S(b1-4)Glc6S,-0.209
same,glycan array binding signal (z-score),Gal6S(b1-4)GlcNAc6S,-0.172
same,glycan array binding signal (z-score),[32],-0.245
same,glycan array binding signal (z-score),[33],-0.297
same,glycan array binding signal (z-score),[34],8.87
same,glycan array binding signal (z-score),[35],4.66
same,glycan array binding signal (z-score),[36],4.86
same,glycan array binding signal (z-score),[37],0.23
same,glycan array binding signal (z-score),[38],-0.244
same,glycan array binding signal (z-score),[39],-0.217
same,glycan array binding signal (z-score),[40],-0.24
same,glycan array binding signal (z-score),[41],-0.24
